According to ChEMBL document CHEMBL3988442, “University of Dundee, Small-Polar-MMV Screening Library” (2021):
“And” between values parts separate entries of the source, which are not always exact repeats. Identical values can stand only once. The campaign covered roughly 67,000 compounds. About 40 (0.06%) showed an effect of 50% or more. For the sample, strong results were picked, then their nearest neighbours and some compounds at random.

target: T1, Coenzyme A biosynthesis bifunctional protein CoaBC (Mycobacterium tuberculosis (strain ATCC 25618 / H37Rv)) (UniProt P9WNZ1); assay: Biomol Green assay for MtCoaBC inhibitor, OD650 read; format: functional; design: scale not given: in the data most compounds retested in dose-response had high values; details: 30 µM
T1 sequence (whole entry): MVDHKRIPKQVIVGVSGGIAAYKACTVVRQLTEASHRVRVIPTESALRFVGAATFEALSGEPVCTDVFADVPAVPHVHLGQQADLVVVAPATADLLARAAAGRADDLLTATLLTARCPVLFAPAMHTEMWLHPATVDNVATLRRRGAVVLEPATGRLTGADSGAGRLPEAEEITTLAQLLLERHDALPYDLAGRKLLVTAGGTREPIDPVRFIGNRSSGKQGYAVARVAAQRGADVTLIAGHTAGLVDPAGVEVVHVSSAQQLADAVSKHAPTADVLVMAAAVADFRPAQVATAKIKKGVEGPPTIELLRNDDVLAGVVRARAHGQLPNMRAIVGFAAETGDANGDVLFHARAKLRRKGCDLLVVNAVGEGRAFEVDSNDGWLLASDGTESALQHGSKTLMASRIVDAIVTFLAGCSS

| Compound | Percent Effect |
| --- | --- |
| COc1ccc(CN2CCCC2)cc1Oc1ccc2c(c1)CC(CN)O2 (stereo not given) | 4.1% |
| Cn1cc(CN2CC[C@@H]3[C@@H]2CCN3C(=O)c2cccc(F)c2)cn1 | 5.07% |
| Cc1cnc(N2CCN(C)CC2)nc1-c1ccnn1C | 5.03% |
| COCCC(=O)NC[C@H]1CC[C@H](C(c2ccccn2)N(C)C)CC1 (stereo not given in full) | -1.84% |
| Cc1cccc(CN2CC[C@H]3[C@H]2CCN3Cc2cnn(C)c2)n1 | -4.59% |
| CN(C)c1ncc2c(n1)CN(C1CC(C)(C)NC(C)(C)C1)C2=O | 0.231% |
| c1cc(COC[C@@]23CCC[C@@H]2CN(C2CCOCC2)C3)ccn1 | 6.42% |
| Cc1ccc(N2CCO[C@H]3CN(Cc4cccnc4)C[C@H]32)nn1 | 3.85% |
| Cn1cc(CN2CC[C@H]3O[C@H](C(=O)NC4CC4)CC[C@H]32)c2ccccc21 | -3.06% |
| COc1cnc(N2CCN(C)CC2)nc1-c1ccnn1C | 5.52% |
| O=C(NCCc1cccs1)[C@H]1CO[C@H]2CCN(C3CCC3)C[C@H]2C1 | 6.17% |
| CCc1ncncc1C(=O)NCCNS(=O)(=O)c1ccc(C)cc1 | 3.17% and 20.9% |
| CC1=N[C@@]2(CC[C@@H]3CN(C(=O)NCc4ccccc4C)C[C@@H]32)C(=O)N1 | 0.609% |
| CC(C)CCN1C[C@H]2C[C@H](C(=O)N3CCCC3)[C@@H](C1)O2 | 1.46% |
| O=C(NCC1CC1)[C@@H]1CCO[C@@H]2CCN(c3ncccn3)C[C@@H]21 | 0.323% |
| CN1[C@H](Cn2cccn2)C[C@@H]2CN(Cc3cccs3)CC[C@@H]21 | 5.67% |
| COc1cc(N2CC[C@@H]3O[C@H](C(=O)NCC4CC4)C[C@@H]32)ncn1 | -0.37% |
| CN1CCC(C)(CNC(=O)c2ccc(SCc3cccnc3)cc2)CC1 | -1.65% |
| O=C(NCC1CC1)[C@@H]1C[C@@H]2OCCN[C@@H]2C1 | -1.96% |
| O=C(c1cscn1)N1C[C@@H]2C[C@@H](c3nnc(C4CC4)o3)O[C@@H]2C1 | 0.38% |
| Cc1noc([C@H]2C[C@@H]3CCN(CC4CCOCC4)C[C@H]3O2)n1 | 14.2% |
| CC(C)OC(=O)N1C[C@H]2CC[C@@H]1CN(Cc1cccnc1)C2 | 5.14% |
| CCOC(=O)[C@]12CCCN(Cc3ccco3)C[C@H]1CN(CCN(C)C)C2 | 3.17% |
| CS(=O)(=O)N1CC[C@H]2[C@H](C[C@@H](Cn3cncn3)N2CC2CC2)C1 | 5% |

| Compound | Percent Effect |
| --- | --- |
| Cc1ncsc1CN1C[C@@H]2COC[C@]2(COc2ccc(C#N)cn2)C1 | 2.8% |
| O=C(C1CC1)N1CCN2C[C@H](c3ccccc3)[C@@H](CO)[C@H]2C1 | -2.91% |
| COc1cc(C2CC(=O)c3c(O)cc(O)cc3O2)ccc1O (stereo not given) | 7% |
| CC(C)CC(=O)N1CC[C@@H]2CN(CC(=O)N(C)C)S(=O)(=O)[C@@H]2CC1 | 2.32% |
| COC1CCN(CCNC(=O)NC(C)c2cccc(Cl)c2)CC1 (stereo not given) | -0.455% |
| CCc1nc2n(n1)CC(NCc1cc(OC)c3c(c1)OCO3)CC2 (stereo not given) | -7.88% |
| CCOCCN1CCN(CCc2ccc3c(c2)CCO3)CC1 | -14.1% |
| CC(=O)N1C[C@H]2CNC[C@@]2(C(=O)NCCCOc2cccnc2)C1 | 3.58% |
| COc1ccc(NC2(C(=O)N3CCn4cncc4C3)CCCC2)cc1 | 8.96% |
| Cc1occc1C(=O)N1C[C@H]2CCCC(OCc3cccnc3)[C@H]2C1 (stereo not given in full) | 7.49% |
| COc1ccc(-n2cc(CNC(=O)c3ccccn3)nn2)cc1 | 6.21% |
| Cc1cccc2c1nc(COCC(=O)O)n2-c1ccsc1 | 5.35% |
| Cc1noc(C)c1C(=O)N1CC[C@H]2C[C@@H](c3ccncn3)O[C@@H]2C1 | -0.386% |
| CN(Cc1nnc2n1CCC2)S(=O)(=O)c1cc(Br)ccc1Br | 3.23% |
| CC(C)N(Cc1ccc(Cl)c(Cl)c1)C(=O)Cn1cncn1 | 5.66% |
| COc1ccc(C2CC(=O)c3c(O)cc(O)cc3O2)cc1O (stereo not given) | 17.8% |
| COc1ccc(CN2C[C@H]3CCC[C@@H](CN(C)C4CC4)[C@H]3C2)cn1 | -25.8% |
| Cc1ccc(NS(=O)(=O)c2cnn(-c3ccccc3)c2)c(C(=O)O)c1 | 64.4% and 43.6% |
| O=C(CC1CC1)N1CC[C@H]2[C@@H]1CCC(=O)N2c1cccnc1 | 5.4% |
| Cc1noc([C@H]2C[C@@H]3CCN(CC4CC4)C[C@H]3O2)n1 | -1.9% |
| CN(Cc1nnc2n1CCC2)S(=O)(=O)c1ccc(Br)cc1Cl | -1.49% |
| O=C1COC2(CCN(Cc3ccoc3)CC2)CN1CCn1cccn1 | -3.75% |
| CN(Cc1ccco1)[C@@H]1CN(Cc2ccsc2)C[C@@H]2CCCO[C@@H]21 | 5.46% |
| COCC(C)N1CCN(CCc2ccc3c(c2)CCO3)CC1 (stereo not given) | 4.17% |

| Compound | Percent Effect |
| --- | --- |
| Nc1cc(O)nc(CCNC(=O)CC[C@@H]2CCCN3CCCC[C@H]23)n1 | -3.91% |
| COc1cccc(CN2C[C@H]3CC[C@H]2C3)c1OCCN1CCOCC1 | 4.29% |
| CN(Cc1ccccn1)C(=O)[C@H]1CO[C@H]2CCN(CC3CC3)C[C@H]2C1 | 1.98% |
| Cn1cc(CN2C[C@H]3CCC[C@@H](CNc4ncccn4)[C@H]3C2)cn1 | -2.24% |
| Cc1nc(CN2CC[C@H]3[C@@H]2CCC(=O)N3c2cnn(C)c2)cs1 | -3.58% |
| O=C(NCCC(=O)N1CCCC1)c1cccnc1 | 0.943% |
| O=C(c1ccco1)N1CC[C@@H]2[C@H]1CCC(=O)N2c1ccccc1 | 3.58% |
| O=C(COC[C@@H]1CC[C@H]2[C@H](CCN2Cc2ccco2)O1)N1CCCC1 | 9.53% |
| Cc1ccccc1CC(=O)N1C[C@@H]2COC[C@]2(CN(C)C)C1 | -10.9% |
| COCCN1C(=O)[C@]2(CC[C@@H]3CN(S(=O)(=O)CC(C)C)C[C@@H]32)N=C1C | -3.81% |
| CN(Cc1cnccn1)C(=O)[C@@]12CNC[C@@H]1CN(Cc1ccccc1)C2 | 2.15% |
| c1csc(CN2CCO[C@H]3[C@H](OCCN4CCCC4)CC[C@@H]32)n1 | 5.46% |
| Cc1ccc(OCC(=O)N2CCN[C@H]3CS(=O)(=O)C[C@H]32)cn1 | 12% |
| O=C(C1CCOCC1)N1CCN2C(=O)N(Cc3ccc(F)cc3)C[C@H]2C1 | 12% |
| Cc1ccc(-n2c(COCC(=O)O)nc3c(C)cccc32)nc1 | 5.78% |
| O=C1CO[C@@H]2CNC[C@H]2N1CC1CC1 | 0% |
| CN(Cc1cccnc1)C1COC2(CCN(Cc3nccs3)CC2)C1 (stereo not given) | 1.85% |
| C[C@H]1C[C@H]2CN(C(=O)c3ccncn3)CC[C@@H]2O1 | 3.76% |
| CO[C@@H]1CN(Cc2scnc2C)[C@@H]2CCCO[C@@H]21 | -51.5% |
| CC(C)N1[C@H](Cn2cncn2)C[C@@H]2CN(Cc3nccn3C)CC[C@@H]21 | 4.19% |
| O=C(N1CCCO1)[C@@]12CCO[C@@H]1CCN(Cc1ccsc1)C2 | -8.02% |
| Cc1ccc(CN2CCC3(CC2)CC3CN(C)Cc2cccnc2)o1 (stereo not given) | -31.5% |
| Cc1ccc(N2CC[C@@]3(O)CCN(S(C)(=O)=O)C[C@H]3C2)nn1 | -0.123% |
| CCOCC1CN(C(=O)C2=CCCC2)Cc2cnn(CC)c21 (stereo not given) | 12.8% |

| Compound | Percent Effect |
| --- | --- |
| O=C(NC1CCC1)[C@@H]1C[C@@H]2CCN(Cc3ccncc3)C[C@H]2O1 | 4.7% |
| Cc1ccc(-n2cc(S(=O)(=O)Nc3cccc(C(=O)O)c3C)cn2)cc1 | 0.726% |
| COc1ccc(CCC2CCCN(CC(=O)O)C2)cc1 (stereo not given) | 0.988% |
| CCCS(=O)(=O)N1C[C@@H]2CN(Cc3cnn(C)c3)CCO[C@@H]2C1 | 4% |
| CCc1cnc(N2C[C@H]3CN(Cc4ccc(OC)cc4)C(=O)[C@H]3C2)nc1 | -3.75% |
| Cc1nonc1C(=O)N1CC[C@@]2(O)CCN(C3CCCCC3)C[C@H]2C1 | 10.8% |
| O=C(NC1CCN(C2CC2)CC1)c1cn(-c2ccc(Cl)cc2)nn1 | 3.19% |
| Cc1cc(CN2CCCC2)cc(Oc2ccc3c(c2)CC(CN)O3)c1 (stereo not given) | 3.85% |
| CCCc1cc(C(=O)N2C[C@H]3CC=C(C)C[C@H]3C2)ccn1 | 2.3% |
| CNC(=O)[C@H]1C[C@@H]2CN(C(=O)c3ccncc3)C[C@@H]2N1S(C)(=O)=O | 2.59% |
| CC(C)c1nc(C(=O)N2C[C@H]3CC[C@@H]2CN(C2CCOCC2)C3)cs1 | 5.66% |
| Cc1ccc(NS(=O)(=O)c2cnn(Cc3ccccc3)c2)c(C(=O)O)c1 | 0.726% |
| CC1CCCN(C(=O)c2csc(S(N)(=O)=O)c2)CC1 (stereo not given) | -0.441% |
| Cc1cnn(CC2CCCN2Cc2ncc(-c3ccccc3)o2)c1 (stereo not given) | 2.73% |
| COCCC(=O)N1C[C@H]2CC[C@@H]1CN(C1Cc3ccccc3C1)C2 | 2.15% |
| CC(C)N(Cc1ccc(Cl)c(Cl)c1)C(=O)CCn1cncn1 | 5.9% |
| CCC1(CNC(=O)NC(c2nnc3n2CCC3)C(C)C)CCC1 (stereo not given) | -3.55% |
| COCCN1C(=O)CC[C@@H]2[C@H]1CCN2C(=O)N(C)C | 12.9% |
| CN(C)CCO[C@@H]1CC[C@H]2[C@H]1OCCN2C(=O)c1ccccc1F | 3.95% |
| CC(C)C(NC(=O)NCC1CC1)c1nnc2n1CCC2 (stereo not given) | -0.508% |
| Cc1cccc(CN2C[C@@H]3OCCN(C)[C@@H]3C2)n1 | 4.44% |
| O=C(O)COc1ccc(CN2CCCC(CCc3ccccc3)C2)cc1 (stereo not given) | 94.3% and 88.4% |
| Cn1cc(N2C(=O)CC[C@@H]3[C@H]2CCN3Cc2ccncc2)cn1 | 0.381% |
